Laboratory results from the OligoGym collection.

Molecular target: KDELR1
Test: pooled miR-30 sensor sort-seq; sequence = guide strand
Conditions: shRNA
Further: reference of the scale not given here.

Sequence | sensor-assay potency score (higher = more potent)
AGGAACTCCACTCTGAACGTGT | -0.99
TTGAGCAGTAGCAAGATGATGG | -0.401
TTTGGTGATATAGAGGTAGAAG | -0.962
TAAATCAACCAGACCGTGGTGA | 0.82
TTGAAGAGATAGAGCGTGCGGT | -0.25

Molecular target: KDM2B
Test: as above
Conditions: shRNA

Sequence | sensor-assay potency score (higher = more potent)
TTCTTGGAGATATTGGTCCAGC | -0.935
TATCTCTCCAGGACATACCAGC | -0.897
TTTGGCATCGTTCCACACGGTC | -1.07
TTCGAGTGCTCATCCGACCTGC | 0.201
TTGGAGATATTGGTCCAGCTGA | -0.912
TTCTTTGCCAGGTTTGAGCTGC | -0.103
TGGTTGAACAGCTTCTCCCTTG | -0.428
TATCGCTGGCGGTCAATCGGGC | -0.118
TTCTTTGCCAGGTTTGAGCCGC | -0.547
TTGTCCATCTGACCTGGCCTGT | -0.884
TAAACTTGCCTTCCTCCTCTTC | -0.422
TTACACTTCGGACACTCCCAGC | -1.12

Molecular target: KDR
Test: as above
Conditions: shRNA

Sequence | sensor-assay potency score (higher = more potent)
ATTTTGACTGCTACTGTCCTGC | 0.0399
TGTCTTTTCTTGGTCTTCCTGT | 0.316
TAGCTGATCATGTAGCTGGGAA | -0.114
TAGACTGGTAACTTTCATCATT | -0.75
TTGCTGTCTTGTCAATTCCAAA | -1.68
TTTTGCTTCACAGAAGACCATG | -1.02
TAATTTGGTTCTGTCTTCCAAA | -0.462
TTCTTCTACATCACTGAGGGAC | -0.165
TTGACTGCTACTGTCCTGCAAG | -0.615
TTCTTCTTGGTCATCAGCCCAC | -0.727
TAATAGACTGGTAACTTTCATC | -0.621
TTGCACTCCAATCTCTATCAGC | -0.492

Molecular target: KHDRBS3
Test: as above
Conditions: shRNA

Sequence | sensor-assay potency score (higher = more potent)
TTGTGTCTTGAGTTAGTCCACT | -0.733
TACTACAACTCCAACTGGCCGG | -0.46
TTGCTGTCCTCGCTGAAGGTGC | -1.17
TTGAGTTAGTCCACTCTTCTTG | 0.078
TTGAACAGTATACAGGACTGGT | -0.303
TAAGTCTCTTGTGTCGGGGGTG | -0.204
TGGTACTACAACTCCAACTGGC | -0.54
TTCTTCTTGTAAACGCTTCAGA | -0.501
TAACACTTTCTGTCCCAGCTTC | 0.341
TTCTATTTCTTGGTTCACCAGG | -0.397
TTGAGATGGAAGTACTTCGCTT | -0.344
